The values below come from PubChem BioAssay (NCI).

The structures appear in SMILES notation. Where “and” joins values, the source holds several entries; their conditions need not be identical. Identical values can stand only once. This is part of a sample that, as a whole, favours compounds with a hit. Of some 83,000 tested, about 20% had one in any assay.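 Step 1: grow cells in 96-well plates. Step 2: add test compound at a single concentration. Step 3: incubate 48 h. Step 4: record percent growth.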 A number with no mark means an inactive call. Calls of active or inactive are those of the source. Rule for the calls: active = growth percent below 10; inactive = the rest.

Some test systems named below: NCI-H23 lung; NCI-H226 lung; NCI-H322M lung; HOP-62 NSCLC; NCI-H460 lung; HOP-92 NSCLC; NCI-H522 lung; A549/ATCC NSCLC; 786-0 renal; COLO 205 colon.
Holding throughout (assay): NCI-60 one-dose screen, 48 h (100 = growth as untreated, 0 = no growth, -100 = all killed)
What all share (conditions): 10 µM unless noted

As for `N=C(N)c1ccc(-c2ccc(-c3ccc(Cl)c(Cl)c3)s2)cc1`, the growth with NCI-H23 lung was 63.1%; in the assay on NCI-H226 lung it was 98.9%; with NCI-H322M lung it was -3.21% (active); in the assay on HOP-62 NSCLC, 40.8%; in the assay on NCI-H460 lung, -58.7% (active); with HOP-92 NSCLC, 74.4%. The growth with NCI-H522 lung was -38.4% (active); in the assay on A549/ATCC NSCLC it was -51.9% (active); in the assay with 786-0 renal, -3.47% (active); with COLO 205 colon, -17.9% (active).

As to `COc1cc(NS(=O)(=O)C(C)C)cc(-c2cc(-c3ccc(N4CCNCC4)cc3)cnc2N)c1`, the growth in the assay on NCI-H23 lung was 84.1%; in the assay on NCI-H226 lung it was 61.1%; with NCI-H322M lung, 91%; in the assay on HOP-62 NSCLC it was 103%; with NCI-H460 lung it was 97.1%; with HOP-92 NSCLC it was 61.8%. Besides, the growth is 52.8% with NCI-H522 lung, 76.9% with A549/ATCC NSCLC, 45.1% in the assay on 786-0 renal and 84.4% with COLO 205 colon.

As for `O=C(N/N=C/c1ccc(O)cc1O)c1cccc(Nc2ccnc(C(F)(F)F)c2)c1`, the growth in the assay with NCI-H23 lung was 27.5%; in the assay with NCI-H226 lung it was 40.5%; in the assay with NCI-H322M lung, 22.7%; in the assay on HOP-62 NSCLC it was 14.3%; in the assay on NCI-H460 lung, 22.2%; in the assay with HOP-92 NSCLC it was 44.1%. The growth is 41.5% with NCI-H522 lung, 55.9% with A549/ATCC NSCLC, 5.8% (active) with 786-0 renal and 43% in the assay on COLO 205 colon.

On to `O=C(CCCOc1ccc(Br)cc1)Nc1ncc(Cc2ccc(F)cc2)s1`, for which the growth is 86.5% in the assay on NCI-H23 lung; 88.8% with NCI-H226 lung; 78.5% with NCI-H322M lung; 75.3% with HOP-62 NSCLC; 90.4% in the assay on NCI-H460 lung; 58% in the assay on HOP-92 NSCLC. The growth in the assay on NCI-H522 lung is 75.1%; with A549/ATCC NSCLC it was 84.8%; with 786-0 renal, 86.3%; in the assay on COLO 205 colon it was 63.3%.

Consider `Nc1n[nH]c2cccc(C#Cc3cccc(NC(=O)c4ccc(N5CCOCC5)c(C(F)(F)F)c4)c3)c12`, for which the growth was 13.5% with NCI-H23 lung; -0.121% (active) with NCI-H226 lung; 10.4% with NCI-H322M lung; 16.8% with HOP-62 NSCLC; 18.7% with NCI-H460 lung; -47.1% (active) with HOP-92 NSCLC. Further, the growth in the assay with NCI-H522 lung was 9.42% (active); in the assay with A549/ATCC NSCLC it was 13%; with 786-0 renal, -39.4% (active); in the assay with COLO 205 colon, -18.2% (active).

Consider `O=[N+]([O-])c1ccc2[nH]c3nccc(NCc4cccc(Cl)c4)c3c2c1`, for which the growth was 82.3% in the assay with NCI-H23 lung; 83.9% with NCI-H226 lung; 77.8% with NCI-H322M lung; 10.8% with HOP-62 NSCLC; 26.8% with NCI-H460 lung; 92.5% with HOP-92 NSCLC. Moreover, the growth is 50.3% in the assay with NCI-H522 lung, 58.8% in the assay on A549/ATCC NSCLC, 76.4% in the assay on 786-0 renal and 68.1% in the assay on COLO 205 colon.

For the compound `COCCOc1cc2ncnc(N3CCN(S(=O)(=O)c4ccccc4Cl)CC3)c2cc1OCCOC`, the growth was 85.8% in the assay on NCI-H23 lung; 95.5% in the assay on NCI-H226 lung; 98.3% with NCI-H322M lung; 90.4% in the assay on HOP-62 NSCLC; 103% with NCI-H460 lung; 75.6% in the assay with HOP-92 NSCLC. Moreover, the growth in the assay on NCI-H522 lung is 65.8%; with A549/ATCC NSCLC it was 86.7%; with 786-0 renal, 89.2%; in the assay with COLO 205 colon, 96.8%.

Consider `COc1ccc(C(CC(=O)c2ccc3c(c2)OCO3)C(=O)O)cc1OC` (stereo not given), for which the growth with NCI-H23 lung is 104% and 96.7%; in the assay with NCI-H226 lung it was 110%; in the assay with NCI-H322M lung, 107% and 96.1%; with HOP-62 NSCLC it was 106% and 104%; in the assay with NCI-H460 lung, 102% and 112%; with HOP-92 NSCLC it was 108% and 101%. The growth with NCI-H522 lung was 88.6% and 78.1%; in the assay on A549/ATCC NSCLC, 92.6% and 98%; in the assay with 786-0 renal, 111% and 98.6%; with COLO 205 colon, 122% and 107%.

As for `Cc1ccc(C(=O)c2ccc(CC(=O)N=Nc3c(O)[nH]c4ccc(OC(F)(F)F)cc34)n2C)cc1`, the growth was 90% with NCI-H23 lung; 91% with NCI-H226 lung; 96.7% with NCI-H322M lung; 93.3% with HOP-62 NSCLC; 103% with NCI-H460 lung; 116% in the assay with HOP-92 NSCLC. Besides, the growth in the assay with NCI-H522 lung was 85.6%; with A549/ATCC NSCLC, 86%; in the assay with 786-0 renal, 101%; with COLO 205 colon, 110%.

For the compound `Nc1ccc(-c2nc3ccc4[nH]ncc4c3c3c2CCCC3)cc1F`, the growth with NCI-H23 lung is 19.7%; in the assay with NCI-H226 lung, 42.2%; with NCI-H322M lung, 41.3%; with HOP-62 NSCLC it was 23.1%; in the assay on NCI-H460 lung, 24.8%; in the assay on HOP-92 NSCLC, 55.4%. In addition, the growth with NCI-H522 lung is 22.5%; with A549/ATCC NSCLC it was 11.7%; in the assay on 786-0 renal it was 37%; with COLO 205 colon, 12.4%.

Turning to `OB(O)c1ccsc1-c1nc2ccc3[nH]ncc3c2c2c1CCCC2`, the growth in the assay with NCI-H23 lung was 51.6%; in the assay with NCI-H226 lung, 72%; with NCI-H322M lung it was 49.9%; with HOP-62 NSCLC, 52.2%; in the assay on NCI-H460 lung, 38.9%; with HOP-92 NSCLC it was 65.3%. The growth in the assay on NCI-H522 lung was 32.2%; in the assay on A549/ATCC NSCLC, 46.7%; with 786-0 renal, 48.6%; in the assay on COLO 205 colon, 41.2%.

For `N=C(N)c1ccc(-c2ccc(-c3ccc(F)cc3)s2)nc1`, the growth with NCI-H23 lung is 81.8%; with NCI-H226 lung it was 72.1%; with NCI-H322M lung it was 66%; with HOP-62 NSCLC, 80.5%; in the assay with NCI-H460 lung, -13.2% (active); in the assay on HOP-92 NSCLC, 69.8%. The growth in the assay on NCI-H522 lung was 64%; with A549/ATCC NSCLC, 59.1%; with 786-0 renal, 88.7%; in the assay with COLO 205 colon, -46.7% (active).
